The values below come from PubChem BioAssay AID1440 (NMMLSC, 2008).

Among all 220,000 compounds or so, fewer than 10 were called active. Not shown: some 92% with an inconclusive outcome. The rule behind the calls is not given here. Only a sample is shown.

Sequence of Guanine nucleotide-binding protein G(o) subunit alpha (Homo sapiens) + Regulator of G-protein signaling 19 (Homo sapiens) (P09471 whole entry, looked up): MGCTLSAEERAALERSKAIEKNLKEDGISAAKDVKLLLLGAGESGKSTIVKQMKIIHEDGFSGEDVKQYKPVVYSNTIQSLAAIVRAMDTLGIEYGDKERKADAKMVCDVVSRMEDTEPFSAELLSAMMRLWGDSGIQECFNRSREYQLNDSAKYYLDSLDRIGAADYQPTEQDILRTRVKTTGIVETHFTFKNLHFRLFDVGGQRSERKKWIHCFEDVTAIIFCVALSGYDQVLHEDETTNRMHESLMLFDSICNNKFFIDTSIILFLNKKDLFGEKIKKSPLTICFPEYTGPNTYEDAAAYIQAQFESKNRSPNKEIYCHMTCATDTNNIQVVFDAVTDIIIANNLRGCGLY
Sequence of Guanine nucleotide-binding protein G(o) subunit alpha (Homo sapiens) + Regulator of G-protein signaling 19 (Homo sapiens) (P49795 whole entry, looked up): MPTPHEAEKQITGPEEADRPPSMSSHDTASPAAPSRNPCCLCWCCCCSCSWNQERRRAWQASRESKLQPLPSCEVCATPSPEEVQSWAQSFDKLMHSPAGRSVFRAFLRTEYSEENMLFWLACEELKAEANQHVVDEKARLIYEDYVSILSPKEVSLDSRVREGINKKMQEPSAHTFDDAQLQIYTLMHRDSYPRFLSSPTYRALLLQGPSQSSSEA

The experiment concerns the target Guanine nucleotide-binding protein G(o) subunit alpha (Homo sapiens) + Regulator of G-protein signaling 19 (Homo sapiens) (UniProt P09471+P49795). The experiment in a line: regulators of RGS19 binding to Galphao, biochemical, multiplexed bead flow cytometry (AID 1440).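 Note: fluorescent Galpha o activated by aluminum fluoride binding bead-coupled RGS19.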 As to conditions: at 10 µM. (In general: In flow cytometry, cells or beads pass a laser one at a time.)
As to `O=C(c1ccccc1)N1CCCCCC1`, the binding response (% of control) stood at 58.2%.
Then `O=C(NC1CCCC1)C1CCC(CNS(=O)(=O)c2cccs2)CC1` (stereo unspecified), with 88.8%; and `CCOC(=O)c1ccc(N2CN=C3SCC(=O)N3C2)cc1`, with 94.6%; and `COc1ccc(-c2[nH]nc3c2C(c2ccsc2)C(C#N)=C(N)O3)cc1` (stereo unspecified), with 80.2%.
The same measure for `COc1ccccc1NC(=O)CSc1nnc(C2CCCCC2)n1C`: 50.3%; for `CC/C(Cc1ccccc1)=N/NC(=O)c1cccc(Br)c1`: 130%.
Then `COC(=O)c1c(CSc2cccc(C)c2)noc1C(=O)NCc1ccco1`, with 102%; and `CC(C)COCC1CC2(CC(C)C(=O)CC2=O)C(=O)O1` (stereo unspecified), with 56.6%; and `CCc1nnc(NC(=O)COC(=O)CN2C(=O)c3ccccc3C2=O)s1`, with 62.2%.
For `COCCn1c(SCC(=O)c2ccc3c(c2)OCCO3)nnc1C(C)C`, the binding response (% of control) came out at 59.5%.
Then `Cc1onc(-c2c(Cl)cccc2Cl)c1C(=O)Nn1cnnc1`, with 102%; and `CCc1ncc(C(=O)c2ccc(OC)cc2)n1C`, with 108%.
The same measure for `O=C(CN1CCCCCC1=O)OCc1ncc(-c2ccccc2)o1`: 96.5%.
Then `O=C1Nc2ccccc2/C1=C\c1cccn1-c1ccc(OC(F)(F)F)cc1`, with 63.3%; and `Cc1ccc(C(=O)CSc2nc(N)cc(=O)[nH]2)cc1`, with 64.8%.
`C/C(=N\NC(=O)CSc1nc2nc(C)cc(C)n2n1)c1ccccc1`: the binding response (% of control) was 96.1%.
Then `O=C(NCCCCC(NC(=O)c1ccc([N+](=O)[O-])cc1)C(=O)O)c1ccc([N+](=O)[O-])cc1` (stereo unspecified), with 95.5%; and `CCOC(=O)Cn1nc(/C=C/c2ccc(C)cc2)ccc1=O`, with -18.6%; and `COC(=O)c1sccc1-c1ccc(C(=O)Nc2ccccc2)o1`, with 122%.
Then `Cc1ccc(-c2cc(C(=O)OCC(=O)Nc3cc(C)on3)c3ccccc3n2)c(C)c1`, with 81.7%.
The same measure for `O=C(CSc1nc2ccccc2c(=O)n1CC1CCCO1)NCC1CCCO1` (stereo unspecified): 94.2%; for `COC(=O)C(NC(=O)Nc1ccccc1OC)C(C)C` (stereo unspecified): 93.4%.
Consider `CCOC(=O)C1=C(C)NC2=C(C(=O)c3ccccc32)C1c1cccnc1` (stereo unspecified), for which the binding response (% of control) worked out at 104%.
The same measure for `CC(=O)Nc1ccc(OCC=C(Cl)Cl)cc1`: 82.1%; for `O=C(NCc1ccccc1)c1ccccc1OCC(=O)N1CCCCC1`: 38.1%; for `NC(=S)N/N=C1\CCSc2ccc(Cl)cc21`: 69%.
For `Cc1ccc(S(=O)(=O)c2c(N)n(Cc3ccco3)c3nc4ccccc4nc23)cc1C`, the binding response (% of control) came to 92.1%.
Then `Cc1ccc(C(=O)NNC(=O)C2CCN(Cc3ccccc3)CC2)cc1`, with 96.2%; and `CC1(C)C2CCC1(CS(=O)(=O)NCc1ccc(C(=O)O)cc1)C(=O)C2` (stereo unspecified), with 107%; and `C[C@H](NS(=O)(=O)c1ccccc1F)C(=O)OCC(=O)N1CCc2ccccc21`, with 106%.
The same measure for `CC(=O)c1cc2c(cc1NS(=O)(=O)c1ccccc1)OCO2`: 94.9%; for `Clc1ccc(Cc2noc(CN3CCN(c4ccccc4)CC3)n2)c(Cl)c1`: -14.4%; for `CC1(C)Cc2c(c(N3CCOCC3)nc3snc(N)c23)CO1`: 20.9%.
Consider `O=S1(=O)C=CC(N2CCOCC2)C1` (stereo unspecified), for which the binding response (% of control) was 162%.
Take `CCC(=O)NCCc1cc2cc(C)c(C)cc2[nH]c1=O`: the binding response (% of control) was found to be 96.3%.
The same measure for `Cc1noc(C)c1C(=O)Nc1cccnc1`: 77.2%; for `Cc1ccc(S(=O)(=O)N2CCSC2)cc1C`: 113%.
In the case of `COC(=O)Cc1c(C)nc2nc(-c3ccc(Cl)cc3)[nH]n2c1=O`, the binding response (% of control) turned out to be 112%.
Then `CC(C)(C#N)NC(=O)c1ccco1`, with 87.8%; and `Cc1cc2cc(CN(Cc3ccco3)C(=O)NCc3ccccc3)c(=O)[nH]c2cc1C`, with 98.1%; and `COc1ccc(-c2nc(-c3ccccc3)nc(N3CCN(C)CC3)c2C#N)cc1`, with 114%.
Then `O=S1(=O)CCN2C(Cc3ccc(SC(F)F)cc3)=CSC2=N1`, with 121%; and `Cc1ccc(Cl)c(NC(=O)COC(=O)c2ccccc2C(=O)c2ccc(Cl)c([N+](=O)[O-])c2)c1Cl`, with 115%.
For the compound `CCCCN1c2ccccc2N(CCCO)c2cc(C)nnc21`, the binding response (% of control) is 99%.
On to `O=C(NCC(c1cccnc1)N1CCN(c2ccc(F)cc2)CC1)C1CCCCC1` (stereo unspecified), for which the binding response (% of control) was 104%.
The same measure for `CC12CC(c3ccccc3O1)N(C(=O)c1ccco1)C(=O)N2c1ccccc1` (stereo unspecified): 95.1%; for `Cn1cnnc1SCC(=O)N1N=C2/C(=C/c3ccco3)CCCC2C1c1ccco1` (stereo unspecified): 61.5%; for `CC(NS(=O)(=O)c1cccc(Cl)c1)C(=O)Nc1ccc(-c2nc3ccccc3s2)cc1` (stereo unspecified): 115%.
Then `Cc1nn(Cc2ccc(Cl)cc2)c(C)c1N`, with 8.58%; and `CC(C)SCCCCOc1ccc2ccccc2c1`, with 88.9%.
The same measure for `CCOC(=O)c1nnn(-c2nc(N3CCCC3)nc(N3CCCC3)n2)c1-c1ccccc1`: 112%.
For the compound `CN(C)S(=O)(=O)c1ccc(C(=O)Nc2nnc(SCc3ccccc3)s2)cc1`, the binding response (% of control) was -32.2%.
Then `Cc1cc(C)n(C2CCCCC2OC(=O)c2ccccc2)n1` (stereo unspecified), with 110%; and `CC1CN(S(=O)(=O)c2cccc(-c3cn4ccccc4n3)c2)CC(C)O1` (stereo unspecified), with 105%.
Then `O=C(CSc1nnc(COc2ccc(Cl)cc2)o1)N1c2ccccc2CCc2ccccc21`, with 98.2%; and `COc1ccc(Cc2nc3ccc(S(N)(=O)=O)cc3[nH]2)cc1OC`, with 56.5%.
